# Assay outcomes as filed in PubChem BioAssay.
# Mdm2-MdmX inh – inhibitors of human Mdm2-MdmX association, primary screen, cell-based, luminescence, split luciferase, SaOS-2, uHTS. inhibition, % at 8 µM. Protein Mdm4 (Homo sapiens) + E3 ubiquitin-protein ligase Mdm2 (Homo sapiens), …. 330,000 compounds, 3% hits. SaOS-2 split-luciferase Mdm2/MdmX complementation;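 active means inhibition of at least 50% at 8 µM in the primary screen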
# Target sequence (O15151 whole entry, looked up): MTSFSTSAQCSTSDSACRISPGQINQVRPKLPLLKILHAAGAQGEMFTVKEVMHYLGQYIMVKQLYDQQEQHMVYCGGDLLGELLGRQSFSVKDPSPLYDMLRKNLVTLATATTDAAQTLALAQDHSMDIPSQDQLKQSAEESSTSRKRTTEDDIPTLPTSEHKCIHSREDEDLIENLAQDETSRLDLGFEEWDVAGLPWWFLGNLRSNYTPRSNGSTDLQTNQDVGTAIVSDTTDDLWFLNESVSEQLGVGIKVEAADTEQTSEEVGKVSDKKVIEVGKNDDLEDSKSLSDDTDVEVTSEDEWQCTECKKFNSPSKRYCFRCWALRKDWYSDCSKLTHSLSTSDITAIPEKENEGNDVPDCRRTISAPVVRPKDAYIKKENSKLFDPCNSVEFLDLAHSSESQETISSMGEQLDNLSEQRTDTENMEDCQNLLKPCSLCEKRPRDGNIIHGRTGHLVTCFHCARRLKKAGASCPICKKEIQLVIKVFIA
# Target sequence (Q00987 whole entry, looked up): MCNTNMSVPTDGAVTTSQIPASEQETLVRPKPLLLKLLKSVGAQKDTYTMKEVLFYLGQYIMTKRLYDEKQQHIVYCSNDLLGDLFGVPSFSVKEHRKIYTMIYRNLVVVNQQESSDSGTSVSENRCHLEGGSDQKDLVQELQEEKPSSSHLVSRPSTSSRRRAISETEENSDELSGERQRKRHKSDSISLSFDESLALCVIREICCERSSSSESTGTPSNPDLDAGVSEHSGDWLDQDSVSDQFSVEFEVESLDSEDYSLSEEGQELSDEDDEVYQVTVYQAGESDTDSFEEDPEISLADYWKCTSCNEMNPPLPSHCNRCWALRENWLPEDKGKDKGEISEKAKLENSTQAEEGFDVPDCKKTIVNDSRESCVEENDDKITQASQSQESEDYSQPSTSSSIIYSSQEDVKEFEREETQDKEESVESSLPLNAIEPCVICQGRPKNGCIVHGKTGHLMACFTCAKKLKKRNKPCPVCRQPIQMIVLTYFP
# HSP90 inh – HSP90 inhibitors, primary screen, cell lysate, luminescence; Heat shock protein HSP 90 (rabbit reticulocyte lysate; luciferase refolding); Rabbit reticulocyte lysate, luciferase refolding luminescence, 3 h; 290,000 compounds, 0.91% hits; inhibition, % at 5.6 µM;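 active means inhibition above the screen-wide mean plus 3 SD, computed separately per campaign, cut at about 16% in these data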;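 further: 0% = DMSO wells and 100% = 60 µM geldanamycin wells; inhibitors lower the luminescence because luciferase stays unfolded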
# KKLEB tox – cytotoxicity in KKLEB CF airway cells, primary screen, cytotoxicity control for CF NF-kB inhibitor project, cell-based, uHTS, fluorescence assay plates. activity change (cytotoxicity), % at 5 µM. AID 602141, 2011. 360,000 compounds, 0.36% hits. KKLEB CF airway cells viability, ATPlite luminescence, overnight; stronger effect = lower value; cells stimulated with P. aeruginosa culture filtrate;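 active means corrected activity change at or below -50% at 5 µM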
# CF NFkB block – inhibitors of PAF-induced NF-kB signaling, primary screen, cell-based, GFP fluorescence, uHTS; KKLEB NF-kB-GFP reporter, GFP fluorescence overnight; 360,000 compounds, 0.86% hits; inhibition, % at 5 µM;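 active means at least 50% inhibition at 5 µM, scaled per plate between neutral and stimulator controls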;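 further: PAF is a Pseudomonas aeruginosa culture filtrate used as stimulus; plate controls were PAF-stimulated DMSO wells for no effect and unstimulated DMSO wells for full effect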
# Peg3 promoter – Peg3 promoter-driven luciferase inhibitors, primary screen, cell-based, HeLa, luciferase luminescence | AID 588405, 2011 | HeLa PEG-Prom luciferase reporter, overnight | inhibition, % at 20 µM | 360,000 compounds, 1.7% hits;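 active means inhibition of at least 50% at 20 µM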
# LGR2 inh – inhibitors of bursicon-induced LGR2 CRE-luciferase signal, primary screen, cell-based, HEK293, CRE-luciferase reporter, bursicon stimulation; Drosophila bursicon receptor LGR2 (rickets); bursicon-stimulated, 4 h; inhibition, % at 9.99 µM; 380,000 compounds, 0.35% hits;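 active means drop in luminescence signal, shown as inhibition above about 50% in the replicate tests, limit read from the data, passing the limit was not always enough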;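 further: agonist challenge used bursicon conditioned medium at about half maximal strength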
# Mdm2-MdmX conf – Mdm2-MdmX complex disruptors, retested hits, confirmation, luminescence, single concentration. inhibition, % at 8 µM. shares compounds with Mdm2-MdmX inh. Mdm2-MdmX binding, luminescent assay. AID 489028, 2010. 10,000 compounds, 55% hits
# Full FLuc ctr – full-length luciferase signal inhibition, confirmation, counter-screen for Mdm2/MdmX interaction inhibitor project, cell-based, single concentration, SaOS-2; 6,200 compounds, 77% hits; SaOS-2 full-length luciferase counterscreen, luminescence; shares compounds with Mdm2-MdmX inh; inhibition, % at 8 µM;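 active means mean inhibition at 8 µM reaching about 37%, which flags the compound as non-specific, limit read from the data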;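 further: p53-null SaOS-2 cells with luciferase driven by a doxycycline-inducible promoter; compound on cells about two nights before reading with doxycycline added after day one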
# CF NFkB inh conf – inhibitors of PAF-induced NF-kB signaling, retest, confirmation, cell-based, GFP fluorescence, single concentration. inhibition, % at 5 µM. 1,300 compounds, 64% hits. shares compounds with CF NFkB block. AID 602472, 2012. KKLEB CF airway cells, overnight;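 further: stimulus PAF is a Pseudomonas aeruginosa filtrate and not platelet activating factor; plate controls were DMSO wells with stimulus for no effect and unstimulated DMSO wells for full effect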
# An asterisk follows results filed as active; nt = no result shown. This is a sample that favours compounds with a hit; in the whole collection about 3.6% have one here. Unless noted, no stated cut-off is given here; in the data, active means inhibition above about 40%; inactive means the rest.
SMILES,Mdm2-MdmX inh,HSP90 inh,KKLEB tox,CF NFkB block,Peg3 promoter,LGR2 inh,Mdm2-MdmX conf,Full FLuc ctr,CF NFkB inh conf
CCOC(=O)CNC(=O)CSc1ccc(-c2nc3ccccc3[nH]2)cn1,-24.7,-3.4,1.4,9.3,-8.0,-10.5,nt,nt,nt
CO[C@H]1CN(C)C(=O)c2cc(NS(=O)(=O)c3ccccc3C)ccc2OC[C@H](C)NC[C@@H]1C,nt,nt,nt,nt,nt,-4.3,nt,nt,nt
CS(=O)(=O)c1ccc(C(=O)OCC(=O)NCc2cccs2)cc1[N+](=O)[O-],73.3*,nt,-33.2,89.9*,108.1*,13.2,52.9*,20.8,43.4*
COCCN1Cc2cccc(C(=O)Nc3cccc(-c4nc5ccccc5[nH]4)c3)c2C1=O,55.1*,0.4,-20.5,56.7*,22.3,-4.3,50.5*,90.3*,67.6*
C=CCNC(=O)COc1ccccc1C#N,-3.2,7.3,17.7,4.0,-25.2,-2.3,nt,nt,nt
CC(=O)c1ccc(S(=O)(=O)N2CCN(CC(=O)Nc3ccc(Cl)c([N+](=O)[O-])c3)CC2)cc1,9.3,nt,1.7,-5.6,14.9,-7.0,nt,nt,nt
O=C(C[C@@H]1C=C[C@@H](NS(=O)(=O)c2ccc(F)cc2)[C@H](CO)O1)NC1CCCCC1,nt,nt,nt,nt,nt,-15.5,nt,nt,nt
C[C@@H]1CN([C@@H](C)CO)C(=O)c2cc(NC(=O)c3ccccc3)ccc2O[C@@H](C)CCCCO[C@@H]1CN(C)C(=O)C1CCCCC1,nt,nt,nt,nt,nt,-6.3,nt,nt,nt
c1cc2[nH]snc2c2nc(C3CC3)nc12,71.6*,3.4,0.1,74.2*,-49.5,nt,72.8*,26.4,67.8*
CCOC(=O)/C(=C\c1cccc(O)c1)c1nc2sc(C)c(C)c2c(=O)[nH]1,82.0*,4.7,-26.3,74.5*,115.3*,83.9*,34.5,27.0,-96.6
O=C(Nc1ccc(N2CCN(C(=O)c3ccccc3F)CC2)cc1)c1cncc(Br)c1,62.6*,0.2,-1.4,68.9*,8.1,23.5,61.6*,20.6,76.3*
CCCNC(=O)N(C)C[C@@H]1Oc2cc(-c3ccccc3F)ccc2S(=O)(=O)N([C@H](C)CO)C[C@@H]1C,nt,nt,nt,nt,nt,-2.9,nt,nt,nt
O=C(O)CN(c1cccc(C(F)(F)F)c1)S(=O)(=O)c1ccccc1,-8.3,-2.4,-0.3,9.2,5.3,-7.9,nt,nt,nt
N#Cc1ccc(-c2ccc(C3[C@@H]4CN(C(=O)c5ccc6c(c5)OCO6)C[C@H]3N4)cc2)cc1 (stereo partly specified),nt,nt,nt,nt,nt,2.3,nt,nt,nt
COC(=O)c1c(C)n(-c2ccc(OC)cc2)c2ccc(O)cc12,66.5*,-3.5,-2.8,57.6*,36.3,nt,63.5*,20.4,84.0*
Cc1noc(C)c1S(=O)(=O)Nc1ccc2c(c1)C(=O)N([C@H](C)CO)C[C@H](C)[C@@H](CN(C)Cc1ccncc1)O2,nt,nt,nt,nt,nt,12.0,nt,nt,nt
CCN(CC)S(=O)(=O)c1cccc(NC(=O)Nc2cccc(C(F)(F)F)c2)c1,68.1*,-2.9,-30.8,63.0*,45.9,nt,93.2*,52.1*,38.0
CCOC(=O)C1=C(C)Nc2ccccc2N=C1NC(=O)c1oc2ccccc2c1COC,59.0*,nt,-15.3,55.2*,65.4*,2.4,50.0*,77.2*,57.7*
O=C(C1CCCC1)N1[C@@H]2CN(S(=O)(=O)c3ccccc3)c3ccccc3[C@@H]2[C@@H]1CO,nt,nt,nt,nt,nt,-18.4,nt,nt,nt
CCCn1c(C)cc(C(=O)COc2ncnc3sccc23)c1C,-85.8,0.4,-3.0,7.0,-234.1,-60.4,nt,nt,nt
Cc1ccc(C(C(=O)NCc2ccccc2)N(Cc2cccs2)C(=O)c2ccc3c(c2)OCCO3)cc1 (stereo unspecified),78.7*,0.3,-16.0,90.7*,63.1*,31.7,77.7*,69.2*,104.7*
Cc1cc(C)cc(NS(=O)(=O)c2ccc(-c3cnc(C4CC4)o3)cc2)c1,75.3*,4.9,-31.1,64.0*,13.0,-26.4,68.0*,68.8*,81.5*
Cc1ccc2nc(SCC(=O)c3c(N)n(C4CC4)c(=O)[nH]c3=O)[nH]c2c1,6.6,nt,20.2,-0.2,4.7,17.4,nt,nt,nt
CC(=O)Nc1ccc(-c2cn3cc(C)ccc3n2)cc1,-56.3,4.1,-4.8,-2.2,-188.3,13.4,nt,nt,nt
COc1cc(/C=C/C(=O)c2ccc([N+](=O)[O-])o2)ccc1O,100.3*,nt,-21.0,83.4*,100.9*,24.0,100.2*,0.7,2.2
SMILES,Mdm2-MdmX inh,HSP90 inh,KKLEB tox,CF NFkB block,Peg3 promoter,LGR2 inh,Mdm2-MdmX conf,Full FLuc ctr,CF NFkB inh conf
CC1CCCCN1CCCNC(=O)c1ccc2c(c1)NC(=O)CN2C (stereo unspecified),nt,nt,3.4,0.6,-1.2,0.3,nt,nt,nt
CN(C)CC(=O)N1CC2(C1)[C@H](c1ccccc1)[C@@H](CO)N2S(=O)(=O)c1ccccc1,nt,nt,nt,nt,nt,2.5,nt,nt,nt
CN(c1ccccc1)S(=O)(=O)c1ccc(NC(=O)c2ccccc2)cc1,24.5,-4.0,-1.8,1.6,-18.5,-9.7,nt,nt,nt
COc1ccc(-c2cc3c(=O)n(CC(=O)NCc4ccc(C)cc4)ncn3n2)cc1,94.8*,-0.5,-14.6,54.5*,-1.4,-5.6,-8.2,nt,13.1
CCOC(=O)c1[nH]c2c(c1C)C(=O)CC(c1ccco1)C2 (stereo unspecified),60.3*,0.0,-18.8,56.7*,-26.7,-31.5,58.8*,84.4*,80.4*
COc1cccc(NC(=O)CN(C)CC(=O)Nc2ccc(C)c([N+](=O)[O-])c2)c1,61.2*,4.4,0.3,65.7*,7.5,32.2,46.4*,41.7*,75.7*
CNC(=O)c1ccc(NC(=O)C2CCN(c3ncnc4sc(C)c(C)c34)CC2)cc1,62.1*,-0.8,-18.2,59.6*,21.9,-0.2,59.8*,58.5*,60.0*
O=[N+]([O-])c1ccc2ncnc(Nc3ccc4c(c3)OCCO4)c2c1,56.3*,-1.1,-17.2,64.7*,-3.7,5.8,57.7*,29.6,37.5
CCNC(=S)Nc1cccc([N+](=O)[O-])c1,9.6,2.6,nt,nt,nt,nt,nt,nt,nt
Nc1ncnc(N2CCc3ccccc32)c1[N+](=O)[O-],82.1*,-1.2,-24.0,83.4*,37.0,14.7,85.0*,51.6*,98.3*
Cc1ccc(/C=C2\SC(=S)N(CCCC(=O)Nc3ccccc3C(=O)O)C2=O)cc1,-32.2,14.8,12.9,0.5,46.5,15.9,nt,nt,nt
